Source: PubChem BioAssay (National Center for Advancing Translational Sciences (NCATS))
G9a block: G9a (human) methyltransferase inhibition; AID 504332; 8.8% of 350,000 active; G9a H3K9 monomethylation, AlphaScreen, 2 h; Potency, µM (series often up to 102 µM), hits mostly inhibitors; also: nearly all actives have a fitted effect of over 75% in size
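G9a (20 nM) was preincubated 15 min with compound, then reacted 2 h at room temperature with 500 nM biotin-H3K9 peptide and 20 µM SAM. Monomethyl-H3K9 detected by AlphaScreen using anti-H3K9me1 antibody.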
JMJD2A Tudor inh: inhibitors of human JMJD2A Tudor domain; O75164; AlphaScreen JMJD2A-Tudor / H3K4me3 peptide binding; Potency, µM (titrated, usually from 114 µM), hits mostly inhibitors; 4.4% of 390,000 active; also: nearly all actives have a fitted effect of over 50% in size
HP1b chromo inh: HP1-beta chromodomain-methylated histone interaction inhibition; P83916; AlphaScreen HP1-beta / biotin-H3K9me3 peptide binding; Potency, µM (titrated, usually from 114 µM), actives largely listed as inhibitors; 0.56% of 390,000 active; AID 540317; also: nearly all actives have a fitted effect of over 70% in size
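Compound inhibition of the preformed complex between 50 nM HP1-beta and 50 nM biotinylated H3K9me3 peptide was read by AlphaScreen. Buffer was PBS pH 7.4 with 0.01% Tween-20. Incubations ran 30 min at room temperature, with 10 ug/mL donor/acceptor beads.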
Sfp inh: blocks B. subtilis Sfp PPTase activity | 3.5% of 310,000 active | Potency, µM, usual class: inhibitors | Q9F4F7 | Biochemical Sfp PPTase activity, qHTS;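 also: the enzyme is Sfp with the accession as filed and its product quenches rhodamine fluorescence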
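After 15 min at room temperature with compound, 15 nM Sfp received 5 uM rhodamine-CoA plus 12.5 uM BHQ-2-ybbR (50 mM Hepes pH 7.6, 10 mM MgCl2). Rate came from the fluorescence difference over 30 min, ex 525/em 598 nm.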
TDP1 block: TDP1 (human) enzyme inhibition. recombinant TDP1, AlphaScreen DNA substrate cleavage. Q9NUW8. AID 485290. 0.28% of 350,000 active. Potency, µM (top dose mostly 130 µM), most hits filed as inhibitors; also: nearly all actives have a fitted effect of over 40% in size
Target sequence (Q9NUW8 whole entry, looked up): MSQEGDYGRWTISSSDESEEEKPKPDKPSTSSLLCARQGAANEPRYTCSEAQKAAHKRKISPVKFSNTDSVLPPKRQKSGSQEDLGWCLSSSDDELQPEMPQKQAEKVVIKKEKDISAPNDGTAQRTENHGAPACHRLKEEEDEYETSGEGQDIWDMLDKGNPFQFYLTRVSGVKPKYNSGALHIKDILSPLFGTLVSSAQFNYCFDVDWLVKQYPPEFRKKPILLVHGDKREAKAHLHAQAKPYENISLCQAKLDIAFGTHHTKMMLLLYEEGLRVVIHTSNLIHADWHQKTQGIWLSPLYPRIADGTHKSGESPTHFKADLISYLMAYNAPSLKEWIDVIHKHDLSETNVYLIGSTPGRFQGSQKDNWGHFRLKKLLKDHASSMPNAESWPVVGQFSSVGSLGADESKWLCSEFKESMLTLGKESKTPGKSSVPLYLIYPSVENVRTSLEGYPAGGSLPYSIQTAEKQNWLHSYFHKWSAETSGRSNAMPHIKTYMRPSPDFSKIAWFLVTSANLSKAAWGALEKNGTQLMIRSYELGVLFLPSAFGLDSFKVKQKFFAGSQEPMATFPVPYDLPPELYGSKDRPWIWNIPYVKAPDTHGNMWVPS
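Enzyme-compound mixtures sat 15 min at room temperature, followed by a 5 min reaction with 15 nM final substrate and 10 min with AlphaScreen beads. Recombinant human Tdp1 was used at 1 nM final.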
BAZ2B block: inhibitors of human BAZ2B bromodomain; AlphaScreen BAZ2B-H3K14Ac peptide displacement; Potency, µM (titrated, usually from 114 µM), actives largely listed as inhibitors; Q9UIF8; 4.4% of 360,000 active; also: nearly all actives have a fitted effect of over 60% in size
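BAZ2B 50 nM plus b-H3(5-23)K14Ac 50 nM, PBS pH 7.4/0.01% Tween-20, 30 min RT; compound added (max 110 uM), 30 min RT; streptavidin donor/Ni-chelate acceptor beads 10 ug/mL final, 20 min dark; AlphaScreen read.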
Each line names hits and unclear results; the compound was inactive in the other large screens. The list is not random: actives were taken first. Their share in the collection is about 12%. Calls follow the shape of the dose curve; as a rule, active = well fitted curve in the direction sought with a large enough effect; inconclusive = small, poorly fitted or top-dose-only effect, or another doubt; inactive = no such curve, though single readings can be large; an effect the other way counts as inactive or inconclusive.

CC1CC(=O)N(c2ccc(N(C)Cc3ccccc3)c([N+](=O)[O-])c2)C1=O (stereo not drawn)	BAZ2B block 11.2µM
COc1cccc(C(=O)Nc2nnc(-c3cccs3)s2)c1	G9a block 10µM
CC(=O)NC(CC(=O)OCC(=O)Nc1ccc2c(c1)OCO2)c1ccccc1 (stereo not drawn)	none
CC(Sc1ccc([N+](=O)[O-])cn1)C(=O)Nc1nccs1 (stereo not drawn)	G9a block 7.9µM
N/C(=N\OC(=O)c1ccc(Cl)cc1Cl)c1ccccn1	G9a block 89.1µM
O=C(COc1ccc([N+](=O)[O-])cc1)Nc1cc(S(=O)(=O)N2CCCCC2)ccc1N1CCCCC1	G9a block 1.78µM, JMJD2A Tudor inh 20µM (no result: Sfp inh, TDP1 block)
CN(CC(=O)Nc1ccc(F)c(F)c1F)C(=O)CCCc1nc2ccccc2c(=O)[nH]1	none (no result: Sfp inh)
CCN(CC)c1ccc(N=CN2CCOCC2)cc1	G9a block 11µM, JMJD2A Tudor inh 79µM, HP1b chromo inh inconclusive, BAZ2B block inconclusive (no result: TDP1 block)
Cc1cc(C)n(-c2nnc(C)n2/N=C/c2ccccc2OCc2ccccc2Cl)n1	none
COc1ccc(-n2c(CNC(=O)c3cc(OC)c(OC)c(OC)c3)n[nH]c2=S)cc1	G9a block 8.9µM, JMJD2A Tudor inh 7.1µM, BAZ2B block inconclusive
CN(C(=O)/C=C/c1ccc([N+](=O)[O-])s1)c1ccccc1	G9a block 44.7µM, JMJD2A Tudor inh inconclusive, BAZ2B block 39.8µM
CN(C)CCCN(Cc1ccccc1)C(=S)Nc1cccc(C(F)(F)F)c1	G9a block 71µM
COc1ccc(NC(=S)N(CCO)Cc2cc3c(C)cc(C)cc3[nH]c2=O)cc1	BAZ2B block inconclusive (no result: G9a block)
Cc1cc(C)nc(SCc2ccc(C(=O)N/N=C/c3ccco3)cc2)n1	G9a block 39.8µM, Sfp inh inconclusive, BAZ2B block inconclusive
S=C(c1ccccc1)N1CCSCC1	none (no result: TDP1 block)
CCOc1cccc(-c2nn(-c3ccccc3)cc2/C=C(/C#N)C(=O)NCCCn2ccnc2)c1	G9a block inconclusive, JMJD2A Tudor inh inconclusive, HP1b chromo inh inconclusive, Sfp inh inconclusive, BAZ2B block 35µM
COc1ccc(/C=c2\s/c(=C\C(=O)C(C)(C)C)[nH]c2=O)cc1O	BAZ2B block inconclusive (no result: G9a block)
COc1ccc(C(C#N)=Cc2ccc(NC(C)=O)cc2)cc1	none (no result: G9a block, Sfp inh, TDP1 block, BAZ2B block)
CCc1nnc(NC(=O)c2cc(-c3ccncc3)nc3ccccc23)s1	G9a block inconclusive
Cc1ccc(C(C)C)c(OCCn2cc(C(=O)c3ccco3)c3ccccc32)c1	none (no result: Sfp inh)
O=C(O)C1CCCCC1C(=O)N1CCCC1 (stereo not drawn)	none
CCOc1ccccc1OC(=O)c1ccco1	none
Nc1cc(C(=O)c2ccccc2)ccc1[N+](=O)[O-]	none
CCOC(=O)C1CCCCN1Cc1cccc(C(F)(F)F)c1 (stereo not drawn)	G9a block inconclusive, JMJD2A Tudor inh inconclusive, BAZ2B block inconclusive
Cc1ccc(C)c(N=Nc2ccc(O)c3ncccc23)c1	G9a block 11.2µM, JMJD2A Tudor inh 8.91µM, HP1b chromo inh inconclusive, BAZ2B block 20µM
NCC(=O)NCC(=O)NC[C@H]1O[C@@H](n2ccc(=O)[nH]c2=O)[C@H](O)[C@@H]1O	none (no result: G9a block, Sfp inh, TDP1 block, BAZ2B block)
COc1ccccc1N1CCN(/N=C/c2cc(Br)ccc2F)CC1	G9a block inconclusive, JMJD2A Tudor inh inconclusive, BAZ2B block inconclusive (no result: TDP1 block)
C#CCOCCOCCOCCNc1nc(N2CCOCC2)nc(N2CCN(C(=O)Cn3cc(CC(C)O)nn3)CC2)n1 (stereo not drawn)	G9a block 79µM
CC(=O)OC[C@@H]1O[C@@H](O/N=C2/C[C@@H](O)[C@@H](O)[C@@H]3[C@@H]4C(=O)N(C[C@@H]5CCCO5)C(=O)[C@H]4CC[C@H]23)[C@H](OC(C)=O)[C@H](OC(C)=O)[C@@H]1OC(C)=O	none (no result: G9a block, JMJD2A Tudor inh, HP1b chromo inh, BAZ2B block)
COn1c(=O)c(-c2ccccc2)[n+]([O-])c2ccccc21	none (no result: TDP1 block)
C=CCn1c(SCC(=O)N(C)C2CCCCC2)nnc1C1CC1	none (no result: G9a block, Sfp inh, BAZ2B block)
O=C(NNc1ccccc1)Nc1ccccc1F	G9a block 50µM, BAZ2B block inconclusive
